Hit rate of the full screen: of about 48,000 compounds, about 13,000 (27%) showed an effect of 50% or more. The list shows a part of the results.
tested on: Wolbachia pipientis; test: Anti-Wolbachia Cell-Based Screen; assay type: functional; design: scale not given: in the data most compounds retested in dose-response had high values; details: 5 µM

SMILES | Percent Effect [%]
CC(C)COC(C)C(=O)N1CCCC1 (configuration not stated) | -7.961
CCCOC1CCCN(c2nc(COC)nc3c2cnn3C)C1 (configuration not stated) | 118.8
C[C@@H]1CN(C(=O)c2cc(COc3ccc4c(c3)OCO4)[nH]n2)C[C@H](C)O1 | -15.32
Cc1ccsc1C(=O)N1CCC2(CC1)C(=O)N(C)CCN2CC1CC1.O=C(O)C(F)(F)F | 98.73
Cn1cc(C2CCCN2C(=O)Cn2ccc3ccc(Cl)cc32)cn1 (configuration not stated) | -41.07
COCCN1CCC(CNC(=O)C2(c3ccc(F)cc3)CCC2)CC1 | 107
COCC(=O)N1CCN(C)CC(Cc2cc(N(C)C)ncn2)C1 (configuration not stated) | 95.35
Cc1cnc(C(=O)N2CCCC(c3nccn3Cc3cscn3)C2)cn1 (configuration not stated) | 3.931
c1ccc(-c2nc(CN3CCCC(Cn4cncn4)C3)co2)cc1 (configuration not stated) | 5.722
CC(=O)c1cc(C(=O)NC2(c3ccc(Br)cc3)CC2)n(C)c1 | -0.634
O=C(c1ccc(Br)o1)N1CCN(Cc2ccc(OC(F)(F)F)cc2)CC1 | -3.633
CC(SCCC(=O)NC(N)=O)c1ccc(F)cc1F (configuration not stated) | -2.178
CC1COCCN1C(=O)c1cccc(OCc2cscn2)c1 (configuration not stated) | -3.154
OC1(CNCCc2nc3c(s2)CCCC3)CNCCOC1 (configuration not stated) | 109
CC(C)CN1CC(C(=O)NCCc2c[nH]cn2)CC1=O (configuration not stated) | 10.41
Cc1cnn(CCNCc2c(C)nn(CCO)c2C)c1 | 8.317
COCC(=O)N1CCN2C(=O)OC[C@H]2C1 | -11.81
Cc1cccc(-n2cc(CNc3ncnc4c3CCNCC4)cn2)c1 | 94.66
Cc1cc2nc(C(=O)NCc3cccnc3N(C)C)cc(C)n2n1 | -11.37
Cc1nc2c(c(=O)[nH]1)CN(Cc1ccc3c(c1)CCCN3C)CC2 | 56.56
CCN(C)c1ncnc2c1CCN(Cc1ccc(OC)cc1)CC2.O=C(O)C(F)(F)F.O=C(O)C(F)(F)F | -7.101
CC1c2ccsc2CCN1Cc1cc2c(cc1O)OCO2 (configuration not stated) | 137.7
O=S(=O)(N1CCCC1)N1CCc2sccc2C1 | -2.678
C=Cc1cccc(CN2CCCn3nc(CNS(C)(=O)=O)cc3C2)c1 | 10.79
N#Cc1cccc(CS(=O)(=O)NC(Cc2ccccc2)C(N)=O)c1 (configuration not stated) | -5.324
COCc1ccccc1CNc1cc(N2CCCC2CO)ncn1 (configuration not stated) | 1.416

SMILES | Percent Effect [%]
Cc1ccccc1CC(=O)N(C)C1CCN(c2ccccn2)CC1 | -4.877
O=S(=O)(NCCNc1cc(-n2cccc2)ncn1)c1cccs1 | 9.931
Cc1ccc(CN2CC[C@@H]3[C@@H](CO[C@H]3CN3CCN(C)CC3)C2)s1.O=C(O)C(F)(F)F.O=C(O)C(F)(F)F.O=C(O)C(F)(F)F | 97.55
O=C(c1cnccn1)N1C[C@@H]2CC[C@H](C1)N(C(=O)CCc1ccsc1)C2 | 0.0629
COc1cccc(OCC2CCCN(C(=O)c3ncoc3C3CC3)C2)c1 (configuration not stated) | -37.79
Cc1nc[nH]c1C(=O)N1CC[C@@H](NC(=O)c2ccccn2)[C@H](O)C1 | -7.66
CN(C)CCN1CC(C(=O)NCc2cn3cccnc3n2)CC1=O (configuration not stated) | -11.69
CCc1c(C)[nH]c(C(C)(C)N)nc1=O.Cl | 24.57
CN(C)C1COC2(CCN(S(=O)(=O)c3ccc(F)cc3)CC2)C1.O=C(O)C(F)(F)F (configuration not stated) | -7.314
Cc1ccccc1OCCC(=O)N(C)Cc1c(C)noc1C | -17.09
Cn1cnnc1CNC(=O)c1ccc(Br)cc1O | -16.68
CSc1ccccc1CN1C[C@H]2CC[C@@H]1CN(Cc1[nH]cnc1C)C2 | -3.423
CC(CNC(=O)c1cnc[nH]1)Oc1ccc(Cl)cc1 (configuration not stated) | 110.7
COCc1nc(N2CC[C@H](N(C)C)C2)c2cnn(C)c2n1 | 102.3
N#Cc1ccc(CN2C[C@@H]3OCC(=O)N[C@@H]3C2)cc1 | -14.55
CC(C)c1nn(C)c(N(C)C)c1CNCCC(=O)NC1CCCC1 | -3.602
O=C(C[S+]([O-])Cc1cccc(F)c1)NC1CCCC1 (configuration not stated) | -2.524
CN1CCN(C(=O)c2ccc3c(c2)[nH]c(=O)n3C2CCCC2)CC1 | 14.39
O=C(c1cccc(CNS(=O)(=O)c2ccc(F)cc2)c1)N1CCCC1 | 130.7
Cc1nnc(CN2CCOC(c3ccc(Cl)cc3)C2)o1 (configuration not stated) | -9.345
Cc1cc(C(=O)N2CCN(Cc3ccco3)C(CCO)C2)cc(=O)[nH]1 (configuration not stated) | -4.439
Nc1cc(-c2c[nH]nc2C2CCCN2S(=O)(=O)c2ccccc2)ccn1 (configuration not stated) | 96.1
c1cc(C2CCCN2CC2CC2)n[nH]1 (configuration not stated) | 189.2
CNC(=O)CN1CCCC(Cc2ccccc2OC)C1 (configuration not stated) | 4.844
Cn1cc(CNCCc2cccnc2)c(-c2cccnc2)n1 | 4.12
O=C(NCCc1ccccc1)N1CCC(C2OCCO2)CC1 | 12.73
